Our source for the activation, Potency and activity change, negative = inhibition values is PubChem BioAssay (NCATS).

For test [1], the target named is Cellular tumor antigen p53 (Homo sapiens) (UniProt P04637). Description: Primary qHTS for small molecule compounds that upregulate eGFP-tagged delta133p53alpha (in N-terminal) cells. (AID 2060322). Also: nearly all actives have a fitted effect of over 75% in size. Also: potency is read from the fitted curve at half-maximal effect.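 As to activation: series mostly up to about 56 µM; 0% = DMSO vehicle and 100% = reference activator.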 As to conditions: NCI-H358 eGFP-delta133p53alpha fluorescence, 24 h; activation: active compounds read high. In outline: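 NCI-H358 cells pre-induced 24 h with 10 ng/ml doxycycline to express N-terminal eGFP-delta133p53alpha, then dosed 24 h at 37C without doxycycline; fixed, Hoechst-stained, GFP intensity by laser scanning cytometry, normalized to DMSO (0%) and 57.5 uM 5-azacytidine (100%).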
Cellular tumor antigen p53 (Homo sapiens), sequence (P04637 whole entry, looked up): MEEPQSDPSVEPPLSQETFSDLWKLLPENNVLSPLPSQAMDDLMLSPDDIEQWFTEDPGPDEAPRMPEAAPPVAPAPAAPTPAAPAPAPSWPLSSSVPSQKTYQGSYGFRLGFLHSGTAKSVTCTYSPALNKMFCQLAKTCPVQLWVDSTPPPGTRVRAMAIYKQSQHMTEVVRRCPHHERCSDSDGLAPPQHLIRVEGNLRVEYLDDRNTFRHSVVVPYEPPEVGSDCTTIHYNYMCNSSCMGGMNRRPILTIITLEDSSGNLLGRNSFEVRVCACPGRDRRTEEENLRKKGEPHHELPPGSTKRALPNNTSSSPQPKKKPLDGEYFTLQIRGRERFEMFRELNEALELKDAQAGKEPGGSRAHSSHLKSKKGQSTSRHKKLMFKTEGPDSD
(In general: Quantitative high-throughput screening tests each substance at several concentrations.)

Test [2] concerns the target Aldehyde dehydrogenase, mitochondrial (Homo sapiens) (UniProt P05091). Description: qHTS for Inhibitors of the Aldehyde Dehydrogenase Family (ALDH2) Primary screen (AID 2061308).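 Also: plate controls were vehicle for no effect and reference inhibitor for full effect; nearly all actives have a fitted effect of over 55% in size.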
In test [3] the target is Retinaldehyde dehydrogenase 3 (Homo sapiens) (UniProt P47895). The test can be described thus: qHTS for Inhibitors of the Aldehyde Dehydrogenase Family (ALDH1A3) Primary screen (AID 2061315).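 Also: plate controls were DMSO vehicle for no effect and reference inhibitor for full effect.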

Where “and” joins values, the source holds several entries; their conditions need not be identical. Equal values may be shown once. Results filed as inconclusive are left out. Unmarked numbers belong to inactive results. Calls of active or inactive are those of the source. Calls follow the shape of the dose curve; as a rule, active = well fitted curve in the direction sought with a large enough effect; inconclusive = small, poorly fitted or top-dose-only effect, or another doubt; inactive = no such curve, though single readings can be large; an effect the other way counts as inactive or inconclusive. Square brackets hold non-standard residues; d marks the D form. Peptide text beside a SMILES is read from it. * marks the point of attachment. ξ: configuration not given here. AFC = O=c1cc(C(F)(F)F)c2ccc(N*)cc2o1; ξLac(3-iPr) = CC(C)CC(O)C(=O)O; NMeV = CN[CH](C(=O)O)C(C)C; βAla = NCCC(=O)O

On to `COc1cc2c(c(OC)c1CC=C(C)C)C[C@H](c1ccc(O)cc1O)CO2`, for which the activation in test [1] was 12.5%. The Potency entry in test [2] and in test [3] was “inactive” in each case.
For `CC12CC34CC(O)C5C(CO)(CO)CC(=O)CC5(C)C3CC1C2C4` (configuration not stated), the activation in test [1] was 5.34%. Besides, the Potency result in test [2] and in test [3] was “inactive” each time.
Turning to `CC(=O)N[C@@H](Cc1c[nH]c2ccccc12)C(=O)N[C@@H](CCC(=O)O)C(=O)N[C@@H](Cc1cnc[nH]1)C(=O)N[C@@H](CC(=O)O)C(=O)Nc1ccc2c(C(F)(F)F)cc(=O)oc2c1` (Ac-WEHD-{AFC}), the activation in test [1] is -4.33%. The Potency result in test [2] and in test [3] was “inactive” in each case.
As for `CCCO[C@@H]1O[C@H](CO)[C@@H](O)[C@H](O)[C@H]1O[C@@H]1OC[C@@H](O)[C@H](O)[C@H]1O`, the activation in test [1] was -15.3%. Moreover, the Potency result in test [2] and in test [3] was “inactive” in each case.
As to `CC(=O)OC1C[C@]2(C)C(O)CC(C)=C[C@H](OC(=O)c3ccc(O)cc3)C2[C@]1(O)C(C)C` (some centres not stated), in test [1], the activation is -20.6%. The Potency entry in test [2] and in test [3] was “inactive” each time.
As for `CCC(C)(OC(C)=O)C(=O)O[C@H]1[C@H](OC(C)=O)[C@]2(CO)[C@H](O)[C@H](O)[C@]3(C)C(=CCC4[C@@]5(C)CC[C@H](O[C@@H]6O[C@H](C(=O)O)[C@@H](O)[C@H](O[C@@H]7OC[C@H](O)[C@H](O[C@@H]8OC[C@H](O)[C@H](O)[C@H]8O)[C@H]7O)[C@H]6O[C@@H]6O[C@H](CO)[C@@H](O)[C@H](O)[C@H]6O)C(C)(C)C5CC[C@]43C)[C@@H]2CC1(C)C` (some centres not stated), in test [1], the Potency was 3.2 µM (active). Besides, the activity change, negative = inhibition in test [2] is -13.5% [at 11.2 µM]; in test [3], 11.4% [at 11.2 µM].
In the case of `CC(C(O)c1ccccc1)N(C)CCOC(c1ccccc1)c1ccccc1` (configuration not stated), in test [1], the Potency is 21.9 µM (active). In addition, the Potency entry in test [2] and in test [3] was “inactive” throughout.
`CC(C)CC(=O)OC[C@@]1(O)C[C@@]23CC[C@H]4[C@@](C)(CCC[C@@]4(C)C(=O)O)[C@@H]2CC[C@@H]1C3`: the activation in test [1] is -13%. Further, the Potency entry in test [2] and in test [3] was “inactive” throughout.
Regarding `O=C(O)Cc1cn([C@@H]2O[C@H](CO)[C@@H](O)[C@H](O)[C@H]2O[C@@H]2O[C@H](CO)[C@@H](O)[C@H](O)[C@H]2O)c2ccccc12`, in test [1], the activation is 3.82%. The Potency result in test [2] and in test [3] was “inactive” each time.
`CCOc1ccc(-c2nn3ncccc3c2-c2ccc(S(C)(=O)=O)cc2)cc1`: in test [1], the activation was -4.46%. Moreover, the Potency result in test [2] and in test [3] was “inactive” in each case.
As for `CCCCS(=O)(=O)N[C@@H](Cc1ccc(OCCCCC2CCNCC2)cc1)C(=O)O`, in test [1], the activation is -22% and 10.3%. For the same compound, the Potency result in test [2] and in test [3] was “inactive” in each case.
As for `CC(=O)OC[C@]12[C@@H](OC(=O)c3ccoc3)C[C@@H]3[C@@H](OC(C)=O)[C@]1(OC3(C)C)[C@@](C)(O)C[C@H](OC(=O)c1ccoc1)[C@@H]2OC(=O)c1ccoc1`, the activation in test [1] is -9.16%. Besides, the Potency entry in test [2] and in test [3] was “inactive” each time.
As to `C[C@@H]1O[C@@H](O[C@H]2[C@H](O[C@H]3[C@H](O[C@H]4CC[C@@]5(CO)C(CC[C@]6(C)C5CC=C5C7CC(C)(C)C[C@@H](O)[C@]7(C)CC[C@]56C)C4(C)C)O[C@H](C(=O)O)[C@@H](O)[C@@H]3O)OC[C@@H](O)[C@@H]2O)[C@H](O)[C@H](O)[C@H]1O` (some centres not stated), the activation in test [1] is -15.3%. In addition, the Potency entry in test [2] and in test [3] was “inactive” in each case.
Regarding `CC(C)CC1OC(=O)C2CCCN2C(=O)CCNC(=O)C(Cc2ccccc2)NC(=O)C(C(C)C)N(C)C(=O)C(C(C)C)N(C)C1=O` (configuration not stated) (cyclo([ξLac(3-iPr)][NMeV][NMeV]F[βAla]P); configuration not given here), in test [1], the activation is -23.7%. For the same compound, the Potency entry in test [2] and in test [3] was “inactive” each time.
Take `CC(=O)OC1CC(C)C2(CCC3(CC(=O)OC3O)O2)C2(C)CCCC(C)(C)C12` (configuration not stated): the activation in test [1] was 22.3%. For the same compound, the Potency entry in test [2] and in test [3] was “inactive” in each case.
On to `COC1CC/C=C(\C)C(=O)Nc2cc(O)cc(c2)CC(C)CC(OC)C(O)C(C)/C=C(\C)C1OC(N)=O` (configuration not stated), for which, in test [1], the activation is 6.87%. Also, the Potency result in test [2] and in test [3] was “inactive” throughout.
Regarding `C=C1CC23CC1(O)CCC2C1=CC2OC(=O)C(C)(C2O)C1C3C(=O)O` (configuration not stated), the activation in test [1] was 6.87%. Moreover, the Potency entry in test [2] and in test [3] was “inactive” in each case.
As to `Cc1csc(NC(=O)c2ccc(COc3cccc(Cl)c3)o2)n1`, the activation in test [1] is -9.67%. Moreover, the Potency result in test [2] and in test [3] was “inactive” throughout.
Take `CC1CCC23COC(=O)C2=CC(O)CC3C1(C)CCc1ccoc1` (configuration not stated): in test [1], the activation was -14.3%. The Potency result in test [2] and in test [3] was “inactive” throughout.
For the compound `CC1(C)CC2C(O)c3cocc3CC(C)(O)C2C1` (configuration not stated), the activation in test [1] is -8.04%. In addition, the Potency result in test [2] and in test [3] was “inactive” throughout.
In the case of `C=C1C(=O)O[C@@H]2CC(C)=C([C@@H](C)CCCO)[C@@H](OC(=O)C(C)C)[C@H]12`, the activation in test [1] is 14.3%. The Potency result in test [2] and in test [3] was “inactive” in each case.
On to `Cc1nnsc1C(=O)Nc1ccc(-n2nc(C(F)(F)F)cc2C(F)(F)F)cc1`, for which the activation in test [1] was 1.43%. In addition, the Potency result in test [2] and in test [3] was “inactive” each time.
Turning to `COc1nc2sc(C(=O)NC3CC3)c(N)c2c(C)c1Cl`, the activation in test [1] was -6.33%. The Potency result in test [2] and in test [3] was “inactive” each time.
Consider `CC(C)(C)Nc1nc2cc(Cl)c(Cl)cc2nc1S(C)(=O)=O`, for which the Potency in test [1] was 3.38 µM (active). Besides, the Potency entry in test [2] and in test [3] was “inactive” each time.
